# Screening results from PubChem.
# TGFb SMAD3 inh – inhibitors of TGF-b signaling; HepG2 CAGA-GFP TGF-b/SMAD3 reporter, GFP fluorescence, 18 h; TGF-beta stimulated, 500 pg/mL final; Potency, µM (highest dose often 46.1 µM), for inactives: top-dose activity, negative = inhibition, hits mostly inhibitors; actives 1.2% (n = 410,000); AID 588855; also: % is scaled to controls: 0 for no effect and ±100 for the full control effect; nearly all actives have a fitted effect of over 65% in size
#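 Using HEPG2 CAGA-GFP reporter cells at 1000 cells/well, we pinned test compounds, stimulated with recombinant TGF-beta (500 pg/mL final) and measured total well GFP after 18 h.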
# HepG2 tox – counter-screen for TGF-b inhibitors: cytotoxicity in HepG2 cells; HepG2 CAGA-GFP viability, ATP luminescence, 18 h; Potency, µM (titrated, usually from 46.1 µM), inactives show at the top dose activity change, negative = cytotoxicity, most hits filed as cytotoxic; actives 0.76% (n = 410,000); AID 588856
#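 HepG2 CAGA-GFP cells (1000/well, DMEM with 1% FBS) received compound, then TGF-beta at 500 pg/mL final, and were incubated 18 hours at 37 degrees C. Viability was read by CellTiter-Glo luminescence. Media-only wells were set as complete cell-killing and DMSO as no toxicity.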
# DT40 TDP1 no CPT – qHTS for Inhibitors of human tyrosyl-DNA phosphodiesterase 1 (TDP1): qHTS in cells in absence of CPT | DT40 Tdp1-/- hTDP1 cells, no CPT, ATP luminescence, 48 h | Potency, µM (titrated, usually from 46.2 µM), inactives show top-dose activity change, negative = growth inhibition, actives largely listed as inhibitors | actives 15% (n = 420,000) | AID 686978, 2013; also: % is scaled to controls: 0 for no effect and ±100 for the full control effect; nearly all actives have a fitted effect of over 55% in size
#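 Growth kinetics read by CellTiter-Glo luminescence after ≥48 hr at 37 °C. Cells: DT40 Tdp1-/- stably carrying human TDP1, 400 per well, compound exposure in the absence of CPT (DMSO vehicle).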
# S2 tox – cell viability loss in ATXN counter-screen; S2 cells (HEK-293 line with an ATXN2-luciferase reporter) viability, CellTiter-Fluor protease fluorescence, 24 h; Potency, µM (series often up to 56.7 µM), most hits filed as cytotoxic; AID 651635; actives 0.49% (n = 400,000); also: nearly all actives have a fitted effect of over 40% in size
# ATXN2 expr inh – ATXN2 expression inhibition. HEK-293 ATXN2-luciferase reporter, luminescence, 24 h. Potency, µM (titrated, usually from 57 µM), inactives show at the highest dose activity change, negative = inhibition, hits mostly inhibitors. actives 0.72% (n = 360,000). AID 1745845; also: % is scaled to controls: 0 for no effect and ±100 for the full control effect; nearly all actives have a fitted effect of over 55% in size
#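 qHTS (up to 57 uM final) was run with 24 h compound exposure of reporter cells at 37 °C. Each well was multiplexed: SteadyGlo luminescence measured ATXN2-luciferase expression after a fluorogenic Gly-Phe-AFC viability readout (25 uM final).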
# DT40 TDP1 CPT – growth inhibition of DT40 Tdp1-/-;hTDP1 cells with camptothecin (screen for TDP1 inhibitors). chicken DT40 Tdp1-/-;hTDP1 cells + 20 nM CPT, ATP luminescence, 48 h. Potency, µM (series often up to 46.2 µM), for inactives: top-dose activity change, negative = growth inhibition, usual class: inhibitors. actives 12% (n = 420,000). AID 686979; also: % is scaled to controls: 0 for no effect and ±100 for the full control effect; nearly all actives have a fitted effect of over 55% in size
#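 Chicken DT40 Tdp1-/- cells complemented with human TDP1, 400 cells/well, exposed to compounds plus 20 nM camptothecin for at least 48 h at 37 C; viability read as ATP content by CellTiter-Glo luminescence.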
# * marks the source's active call; other numbers are inactive results; i = inactive; ? = inconclusive; . = not tested or not shown. Hits are enriched below; roughly 17% of the tested compounds scored in any of these assays. Calls follow the shape of the dose curve; as a rule, active = well fitted curve in the direction sought with a large enough effect; inconclusive = small, poorly fitted or top-dose-only effect, or another doubt; inactive = no such curve, though single readings can be large; an effect the other way counts as inactive or inconclusive. Potency is read from the fitted curve at half-maximal effect.
SMILES,TGFb SMAD3 inh,HepG2 tox,DT40 TDP1 no CPT,S2 tox,ATXN2 expr inh,DT40 TDP1 CPT
CCCCCCNC(=O)CC(c1ccccc1)c1cc(Br)ccc1O (stereo not given),13µM*,13µM*,26µM*,i,?,?
N#Cc1c(N)c(C(=O)c2ccccc2)n2ccccc12,?,-50%,-20%,i,5%,0%
CCN(CC)CC(O)Cn1c(-c2cccc(Cl)c2)nc2cc(C)c(C)cc21 (stereo not given),-3%,-6%,?,i,44%,-8%
CN(C)c1ccc(CNC(=O)c2ccc(Cn3c(=O)c4cccn4c4cccnc43)cc2)cc1,-23%,-2%,0.21µM*,.,.,?
COC(=O)c1ccc(NC(=O)COc2ccc(N(C)S(=O)(=O)c3ccc(C)cc3)cc2)cc1,-7%,-2%,?,i,-16%,16µM*
COc1cc(NC(=O)CC2C(=O)N(c3cccc(C)c3)C(=O)N2Cc2ccco2)cc(OC)c1 (stereo not given),-6%,-21%,23µM*,.,.,?
COc1ccc(OC)c(Nc2nc(-c3ccncc3)nc3ccccc23)c1,6%,-17%,7.3µM*,.,-27%,18µM*
COc1ccc(OC)c(/C=N/NC(=O)c2cc3c(OC)cc(OC)cc3[nH]2)c1,-19%,18%,?,i,-1%,?
C=C1CCC[C@]2(C)C[C@H]3OC(=O)C(CNCCN(C)C)[C@H]3CC12 (stereo not given in full),-2%,-4%,?,i,-5%,?
CC(C)(C)c1ccc(Cn2cnc3c(cnn3C(C)(C)C)c2=O)cc1,7%,-18%,.,.,.,.
O=[N+]([O-])c1ccc(-c2csc(N3CCc4ccccc4C3)n2)cc1,5%,8%,-1%,i,2%,-12%
CCOC(=O)N/N=C\c1ccc(OC/C=C/c2ccccc2)cc1,-5%,-8%,23%,i,23%,-27%
COc1cc(OC)cc(C(=O)NCC(=O)Nc2ccc(OC)c(Cl)c2)c1,0%,1%,-1%,i,-19%,18%
O=C1C[C@H]2[C@H](CO)[C@@H](OC(=O)c3ccc(-c4ccccc4)cc3)C[C@H]2O1,-12%,4%,16µM*,i,24%,?
CCCCC(=NCCc1c(C)[nH]c2ccc(OC)cc12)C1=C(O)CC(c2ccccc2)CC1=O (stereo not given),?,5%,4.1µM*,?,1%,4.1µM*
Cc1ccc2c(CSc3nncn3C)cc(=O)oc2c1C,0%,10µM*,15%,i,-21%,5%
Cc1ccc(S(=O)(=O)N2CCn3cccc3C2C)cc1 (stereo not given),?,-34%,-25%,i,?,-5%
CC(=O)Nc1ccc(S(=O)(=O)NCCc2csc3nc(-c4ccc(Cl)cc4)nn23)cc1,0%,-22%,16µM*,.,.,21µM*
O=S(=O)(NCCOC12CC3CC(CC(C3)C1)C2)c1cccc2nsnc12,11%,-17%,15µM*,i,2%,18µM*
Cc1ccc(C(=O)C2CC2)cc1C,9%,1%,-4%,i,-6%,-5%
OCCNc1ncnc2c1ncn2[C@H]1CN(Cc2ccc(-c3ccccc3)cc2)C[C@@H](CO)O1,-1%,-26%,?,?,-19%,?
CC(=O)NCCc1nc2ccccc2n1Cc1cc(C)ccc1C,-23%,-12%,?,i,4%,?
CC(CCc1ccccc1)NC(=O)Cn1c(=O)nc(-c2ccccc2F)c2cc(Cl)ccc21 (stereo not given),-1%,-4%,-26%,.,.,-8%
O=C1[C@@H]2Cc3c([nH]c4ccccc34)C(c3ccccc3)N2C(=O)CN1C1CC1 (stereo not given in full),-9%,-15%,?,i,-5%,?
O=C(CCc1ccccc1)N1CCN(c2ccc([N+](=O)[O-])cc2)CC1,?,-24%,23µM*,?,?,?
SMILES,TGFb SMAD3 inh,HepG2 tox,DT40 TDP1 no CPT,S2 tox,ATXN2 expr inh,DT40 TDP1 CPT
CCCNCC1COc2ccccc2O1 (stereo not given),5%,-5%,-5%,i,4%,-3%
Cc1cc(C)c2c(=O)[nH]c(SCc3ccc([N+](=O)[O-])cc3)nc2n1,7%,2%,-23%,i,-8%,3%
CCOc1ccc(N(CC)S(=O)(=O)N2CCCC(C(=O)NCCc3ccccc3OC)C2)cc1 (stereo not given),?,-27%,?,.,.,21µM*
COc1cc(NC(=O)Cn2nc3c(cc2=O)CC(C)CC3)cc(OC)c1OC (stereo not given),-6%,-4%,-26%,.,.,-15%
COC(=O)CSc1nnc2n1C(C)(C)Cc1ccccc1-2,4%,-3%,10%,i,-6%,-1%
CCN(CC)c1c([N+](=O)[O-])c(=O)n(C)c2ccccc12,-8%,-12%,?,i,-12%,7%
CCn1c(=O)c([N+](=O)[O-])c(NCCc2ccccc2)c2ccccc21,?,-22%,?,i,-7%,?
COc1ccc(NC(=O)C2(C)CCN2Cc2ccc(SC)cc2)cc1OC (stereo not given),-14%,-1%,?,i,-24%,16µM*
CCCCCCc1c(C)c2ccc(OCC(=O)N[C@@H](Cc3ccccc3)C(=O)O)cc2oc1=O,-8%,-10%,-12%,i,-11%,-21%
CCCCCCNC(=O)c1c(O)c2cccc3c2n(c1=O)CCC3,6%,-15%,29µM*,i,-16%,?
O=C(Nc1ccccc1)N1CCC(c2nc(-c3ccc(S(=O)(=O)N4CCOCC4)cc3)no2)CC1,31%,0%,3.3µM*,i,-19%,4.1µM*
COc1cc(C(=O)OCC2CC(c3ccccc3)=NO2)cc(OC)c1OC (stereo not given),1%,-2%,?,i,-3%,-4%
Cc1ccc(N2CCN(C(=O)c3c(C)oc4ncnc(N5CCCCC5)c34)CC2)c(C)c1,?,-34%,7.3µM*,?,?,16µM*
O=C(c1ccccc1Br)N1CCN(c2ccc([N+](=O)[O-])c(N3CCOCC3)c2)CC1,3%,16%,-16%,?,-5%,-16%
Oc1ccccc1Nc1nc(NCC2CCCO2)c2ccccc2n1 (stereo not given),-8%,-22%,26µM*,?,?,16µM*
COc1ccc2nc(N3CCN(C(=O)C4CC4)CC3)sc2c1,?,-2%,-25%,.,.,-3%
O=C1CC(c2cccc(F)c2)c2c(c3ccccc3[nH]c2=O)O1 (stereo not given),0%,5%,-5%,i,-20%,-7%
CCOC(=O)C1CCCN(C(=O)Cn2ncn3c(cc4sc(CC)cc43)c2=O)C1 (stereo not given),0%,-3%,?,.,.,21µM*
CC(=O)c1ccc(-c2[nH]c3ccccc3c2CCN2C(=O)c3ccccc3C2=O)cc1,-5%,-20%,?,i,-18%,?
